# In PubChem BioAssay (Tox21):
# Records with an inconclusive call do not appear. Unmarked numbers belong to inactive results. Calls come from the whole dose curve; as a rule, active = well fitted cell-killing curve with a large enough effect in the repeat runs; inconclusive = weak or mixed curves; inactive = flat fitted curve, though single readings scatter.
# Test: qHTS assay to identify small molecule antagonists of the TGF-beta/Smad signaling pathway - cell viability counter screen (AID 1346824); note: nearly all actives have a fitted effect of over 50% in size
# Conditions: SBE-bla HEK293T viability, CellTiter-Glo luminescence; series mostly up to 76.8 µM; viability change, negative = cytotoxic: at the top concentration
# Method in brief: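 SBE-bla HEK 293T cells were plated overnight at 37 C, then given compounds in DMSO plus TGF-beta1 (added as 0.25 ng/mL solution) for 5 hr. After the bla read, CellTiter-Glo was added to the same wells and luminescence read after 30 min at room temperature.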
# % is set by controls: 0 for no effect and ±100 for the full control effect.
row,Structure (SMILES),"viability change, negative = cytotoxic"
1,O=C(CCS)OCC(COC(=O)CCS)(COC(=O)CCS)COC(=O)CCS,-2.34%
2,C/C(C=O)=C\c1ccccc1,0.984%
3,O=C(O)CCS,3.9%
4,CC1C(C)(C)C2=C(C(=O)CCC2)C1(C)C (stereo not drawn),13.4%
5,CC(C)CC(O)CC(C)C,-0.312%
6,CCCCCc1ccco1,2.07% [at 35.3 µM]
7,NC(=O)c1ccccc1[N+](=O)[O-],-18.4%
8,O=C(O)c1cccc(C[C@@H]2COc3ccc(OCc4nc5cc(F)ccc5s4)cc3[C@@H]2O)c1,0.841%
9,CCCCCC,-9.99%
10,CC(C)(C(=O)c1cccnc1)c1cccnc1,-4.21% [at 35.3 µM]
11,Cc1cc(CCC(=O)OCCOCCOCCOC(=O)CCc2cc(C)c(O)c(C(C)(C)C)c2)cc(C(C)(C)C)c1O,6.4%
12,O=C(O)CO,24.7%
13,O=C(O)CCC(=O)OC[C@@H](NC(=O)C(Cl)Cl)[C@H](O)c1ccc([N+](=O)[O-])cc1,-15.6% [at 35.3 µM]
14,Nc1ccc(N=Nc2ccc(N)cc2)cc1,-0.0935% [at 35.3 µM]
15,CC(C)(C)CCCCCCOC(=O)c1ccccc1C(=O)OCCCCCCC(C)(C)C,-4.89%
16,CC(C)C(=O)OCCOc1ccccc1,1.73%
17,CCCCCCCCCCCCCCN(C)C,-8.55% [at 15.8 µM]
18,BrC(Br)C(Br)Br,-2.72%
19,COc1cc(NS(=O)(=O)c2ccc(N)cc2)nc(C)n1,-1.29% [at 35.3 µM]
20,COc1ccc(CCN(C)CCCN2CCc3cc(OC)c(OC)cc3CC2=O)cc1OC,-16.7% [at 35.3 µM]
21,O=NN(CCCl)C(=O)NCCCl,-5.37% [at 35.3 µM]
22,O=C(Nc1ccc(C(=O)O)c(O)c1)c1ccccc1,-0.204% [at 35.3 µM]
23,C=C(C)C(=O)OCCC(F)(F)C(F)(F)C(F)(F)C(F)(F)C(F)(F)C(F)(F)F,2.44%
